Molecules are shown by their SMILES. Results filed as inconclusive are left out. A number with no mark means an inactive call. The source made the active and inactive calls. Calls come from the whole dose curve; as a rule, active = well fitted curve in the direction sought with a large enough effect; inconclusive = small, poorly fitted or top-dose-only effect, or another doubt; inactive = no such curve, though single readings can be large; an effect the other way counts as inactive or inconclusive.

Assay [1] is described as follows: NS1 protein of Zika virus - qHTS assay to identify small molecule inhibitors in human HEK 293 cells (AID 1347053). Note: series mostly up to about 46 µM; nearly all actives have a fitted effect of over 55% in size. In a few lines:
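Following 20 h seeding, HEK 293 cells took compound, then 1 h later ZIKV MR766 (MOI = 0.5). Incubation ran 24 h at 37 C before TR-FRET detection of NS1; a drop in signal indicates inhibition.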
In general terms: In qHTS, concentration-response curves come from the screen itself.

Assay [2] in a line: qHTS of pediatric cancer cell lines to identify multiple opportunities for drug repurposing: Primary screen for TC32 cells (AID 1347089). Note: nearly all actives have a fitted effect of over 60% in size. In a few lines:
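Luminescent CellTiter-Glo read-out of metabolically active TC32 cells after 48 h compound exposure. Primary: MIPE 11-point, 0.78 nM–46 µM; NPC 8-point, 0.59 nM–46 µM. Confirmatory: 11-point dilutions.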

Assay [3] in a line: qHTS of pediatric cancer cell lines to identify multiple opportunities for drug repurposing: Primary screen for DAOY cells (AID 1347090). Note: series mostly up to about 46 µM; nearly all actives have a fitted effect of over 55% in size. In a few lines:
(§1)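 Viability measured as metabolically active cells via CellTiter-Glo luminescence following 48 hours of compound exposure, 11-point dilutions in confirmatory testing. 500-1,000 cells/well plated 5 hours before dosing; controls were DMSO and 2.3 µM bortezomib.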

A short description of assay [4]: qHTS of pediatric cancer cell lines to identify multiple opportunities for drug repurposing: Primary screen for SJ-GBM2 cells (AID 1347091). The essentials: as §1
Assay [5] in a line: qHTS of pediatric cancer cell lines to identify multiple opportunities for drug repurposing: Primary screen for A673 cells (AID 1347092). Note: nearly all actives have a fitted effect of over 45% in size. In a few lines: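 A673 cells (500-1,000 cells/well in growth media) were pre-incubated 5 h at 37 degrees C, then exposed to compounds for 48 h. Viability was read as CellTiter-Glo luminescence; concentration-response curves came directly from the primary screen.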

Assay [6] is described as follows: qHTS of pediatric cancer cell lines to identify multiple opportunities for drug repurposing: Primary screen for SK-N-MC cells (AID 1347093). Note: series mostly up to about 46 µM. The essentials:
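Metabolically active cells were quantified by ATP-dependent luminescence (CellTiter-Glo, 15 min at room temperature) following 48 h treatment. Cells had been plated at 500-1,000 per well and settled for 5 h beforehand.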

Assay [7] is described as follows: qHTS of pediatric cancer cell lines to identify multiple opportunities for drug repurposing: Primary screen for BT-37 cells (AID 1347094). Note: series mostly up to about 57 µM. In a few lines: (§2)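 ATP-based luminescence (CellTiter-Glo) quantifies viability after a 48-hour exposure. Compounds are dosed across 8 or 11 final concentrations; DMSO and 2.3 µM bortezomib serve as controls.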
Assay [8] in a line: qHTS of pediatric cancer cell lines to identify multiple opportunities for drug repurposing: Primary screen for U-2 OS cells (AID 1347096). Note: nearly all actives have a fitted effect of over 50% in size. In a few lines: (§3)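 Viability after 48 h compound treatment at 37C, 500-1,000 cells/well, read as ATP luminescence with CellTiter-Glo. Primary screens used 11-point (MIPE, 0.78 nM-46 µM) or 8-point (NPC, 0.59 nM-46 µM) final concentrations; follow-up screens used 11-point dilutions.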

The nature of assay [9]: qHTS of pediatric cancer cell lines to identify multiple opportunities for drug repurposing: Primary screen for SK-N-SH cells (AID 1347098).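 Note: DMSO served as neutral control and bortezomib at 2.3 µM as positive control; nearly all actives have a fitted effect of over 65% in size.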 In a few lines:
(§4)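 Cells (500-1,000/well) rested 5 h, then received compounds for 48 h; metabolically active cells were measured by CellTiter-Glo luminescence. Final concentrations spanned up to 46 µM (MIPE, 11-point) or 0.59 nM-46 µM (NPC, 8-point) in primary screens, 11-point in follow-ups.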

Assay [10] can be described thus: qHTS of pediatric cancer cell lines to identify multiple opportunities for drug repurposing: Primary screen for NB1643 cells (AID 1347099). Note: nearly all actives have a fitted effect of over 50% in size. Note: potency is the fitted concentration of half-maximal effect. The essentials:
as §2

The nature of assay [11]: qHTS of pediatric cancer cell lines to identify multiple opportunities for drug repurposing: Primary screen for LAN-5 cells (AID 1347100). The essentials: as §3
Assay [12] is described as follows: qHTS of pediatric cancer cell lines to identify multiple opportunities for drug repurposing: Primary screen for BT-12 cells (AID 1347101). Note: nearly all actives have a fitted effect of over 25% in size. The essentials: as §4
Assay [13] in a line: qHTS of pediatric cancer cell lines to identify multiple opportunities for drug repurposing: Primary screen for Rh18 cells (AID 1347102). Note: nearly all actives have a fitted effect of over 65% in size. In a few lines:
as §3

The nature of assay [14]: qHTS of pediatric cancer cell lines to identify multiple opportunities for drug repurposing: Primary screen for OHS-50 cells (AID 1347103). Note: nearly all actives have a fitted effect of over 40% in size. In a few lines:
as §4

Assay [15] can be described thus: qHTS of pediatric cancer cell lines to identify multiple opportunities for drug repurposing: Primary screen for RD cells (AID 1347104). Note: nearly all actives have a fitted effect of over 55% in size. The essentials: as §2
The nature of assay [16]: qHTS of pediatric cancer cell lines to identify multiple opportunities for drug repurposing: Primary screen for control Hh wild type fibroblast cells (AID 1347106).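 Note: series mostly up to about 46 µM; a drop in luminescence marks cytotoxicity and a rise apparent proliferation; nearly all actives have a fitted effect of over 55% in size.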 The essentials:
as §3

A short description of assay [17]: qHTS of pediatric cancer cell lines to identify multiple opportunities for drug repurposing: Primary screen for Rh30 cells (AID 1347107). Note: series mostly up to about 46 µM; nearly all actives have a fitted effect of over 75% in size. The essentials: as §3
The nature of assay [18]: qHTS of pediatric cancer cell lines to identify multiple opportunities for drug repurposing: Primary screen for Saos-2 cells (AID 1347097). Note: nearly all actives have a fitted effect of over 40% in size. In a few lines: as §2
Assay [19] in a line: qHTS of pediatric cancer cell lines to identify multiple opportunities for drug repurposing: Primary screen for MG 63 (6-TG R) cells (AID 1347105). Note: nearly all actives have a fitted effect of over 50% in size. The essentials: as §2
A short description of assay [20]: qHTS of pediatric cancer cell lines to identify multiple opportunities for drug repurposing: Primary screen for NB-EBc1 cells (AID 1347095). The essentials:
as §2

In the case of `Cc1cc(NC(=O)C2=C(O)c3ccccc3S(=O)(=O)N2C)no1`, the outcome in [1], in assay [2], in [3], in assay [4], in assay [5] and in assay [7] was inactive. In addition, the compound was classed as inactive in assay [8], in assay [9], in assay [11], in assay [12], in assay [13] and in assay [14]. Moreover, the result in [15], in [16] and in assay [17] was inactive. Also, the Potency entry in assay [6] and in assay [10] was “inactive” throughout.
Regarding `CC(C)C[C@@H](N)C(=O)O`, the compound was classed as inactive in [1], in [2], in [3], in assay [4], in [5] and in assay [7]. Further, the compound was called inactive in [8], in assay [18], in assay [9], in assay [11], in assay [12] and in [13]. The compound was called inactive in assay [14], in assay [15], in assay [19], in [16] and in [17]. In assay [10], the Potency was 1 nM (active).
For `Nc1ccncc1N`, the call in assay [1], in assay [2], in assay [3], in assay [4], in assay [5] and in assay [20] was inactive. The outcome in assay [8], in [9], in assay [11], in [12], in assay [13] and in assay [14] was inactive. For the same compound, the call in [15], in [16] and in [17] was inactive. For the same compound, the Potency result in assay [6] and in assay [10] was “inactive” each time.
As for `NC(=O)c1ccc([N+](=O)[O-])cc1Cl`, the outcome in assay [1], in [2], in [3], in assay [4], in assay [5] and in [20] was inactive. Also, the compound was called inactive in assay [8], in assay [18], in [9], in assay [11], in assay [13] and in assay [14]. The compound was called inactive in assay [15], in assay [19], in [16] and in [17]. In addition, in assay [10], the Potency entry was “inactive”.
On to `CCCNC(C)(C)COC(=O)c1ccccc1`, for which the call in [1], in assay [2], in [3], in assay [4], in assay [5] and in assay [8] was inactive. Moreover, the result in assay [18], in assay [9], in assay [11], in assay [12], in assay [13] and in assay [14] was inactive. Also, the result in [15], in assay [16] and in assay [17] was inactive. Besides, the Potency entry in [10] was “inactive”.
For `O=C(O)c1ccc[n+]([O-])c1`, the compound was classed as inactive in assay [1], in assay [2], in [3], in [4], in assay [5] and in [20]. Also, the outcome in assay [8], in assay [18], in [9], in [11], in assay [12] and in [13] was inactive. In addition, the call in assay [14], in assay [15], in [19], in assay [16] and in assay [17] was inactive. The Potency entry in assay [6] and in [10] was “inactive” each time.
For `COC(=O)c1ccc(O)cc1`, the compound was classed as inactive in assay [1], in [2], in assay [3], in assay [4], in [5] and in [20]. Besides, the result in [8], in [18], in assay [9], in [11], in assay [13] and in assay [14] was inactive. The compound was called inactive in assay [15], in assay [19], in assay [16] and in assay [17]. Besides, the Potency result in [6] and in assay [10] was “inactive” throughout.
`CCOC(=O)[C@H](CCc1ccccc1)N[C@@H](C)C(=O)N1CCC[C@H]1C(=O)O`: the compound was classed as inactive in assay [1], in assay [2], in [3], in [4], in assay [5] and in assay [20]. Also, the outcome in [8], in assay [18], in assay [9], in assay [11], in assay [13] and in [15] was inactive. The call in assay [19], in [16] and in [17] was inactive. For the same compound, the Potency entry in assay [6] and in assay [10] was “inactive” throughout.
In the case of `Cc1ccsc1C(=CCCN1CCC[C@@H](C(=O)O)C1)c1sccc1C`, the call in [1], in assay [2], in assay [3], in assay [4], in assay [20] and in [8] was inactive. For the same compound, the result in assay [18], in [9], in [11], in [12], in assay [14] and in [15] was inactive. Besides, the call in assay [19], in assay [16] and in assay [17] was inactive. For the same compound, the Potency entry in assay [6] and in assay [10] was “inactive” each time.
Take `O=C(O)Cn1c(C(=O)Nc2nc(-c3ccccc3Cl)cs2)cc2ccccc21`: the result in assay [1], in [2], in assay [3], in [4], in assay [5] and in assay [7] was inactive. Also, the result in [20], in assay [8], in assay [18], in assay [9], in assay [11] and in [12] was inactive. Besides, the result in assay [14], in [15], in [19], in [16] and in [17] was inactive. Besides, in assay [10], the Potency result is “inactive”.
`Cc1[nH]c(C)c(Cl)c(=O)c1Cl`: the compound was called inactive in assay [1], in assay [2], in [3], in assay [4], in assay [5] and in assay [20]. For the same compound, the compound was classed as inactive in assay [8], in [18], in [9], in [11], in assay [12] and in assay [13]. Moreover, the compound was classed as inactive in assay [14], in assay [15], in [19], in assay [16] and in assay [17]. Besides, the Potency entry in assay [6] and in [10] was “inactive” in each case.
Turning to `Cc1c(N(C)C)c(=O)n(-c2ccccc2)n1C`, the call in [1], in [2], in assay [3], in [4], in assay [5] and in [20] was inactive. Moreover, the result in assay [8], in assay [18], in assay [9], in [11], in [12] and in assay [14] was inactive. The result in assay [15], in assay [19], in assay [16] and in [17] was inactive. Further, the Potency entry in [6] and in assay [10] was “inactive” in each case.
For the compound `CCOC(=O)[C@H](CCc1ccccc1)N[C@@H](C)C(=O)N1Cc2cc(OC)c(OC)cc2C[C@H]1C(=O)O`, the call in assay [1], in assay [2], in assay [3], in assay [4], in [5] and in assay [20] was inactive. For the same compound, the compound was called inactive in [8], in assay [18], in [9], in assay [11], in [12] and in [13]. Further, the result in assay [15], in assay [19], in assay [16] and in [17] was inactive. Besides, the Potency entry in assay [6] and in [10] was “inactive” in each case.
Regarding `C[N+](C)(C)CC[N+]1(C)Cc2c(Cl)c(Cl)c(Cl)c(Cl)c2C1`, the compound was called inactive in assay [1], in [2], in assay [3], in [4], in [5] and in assay [8]. The outcome in assay [18], in assay [9], in [11], in assay [12], in [13] and in [15] was inactive. The compound was called inactive in assay [19], in [16] and in assay [17]. In addition, the Potency result in assay [6] and in assay [10] was “inactive” each time.
For `O=C(O)Cc1ccc(CCNS(=O)(=O)c2ccc(Cl)cc2)cc1`, the compound was classed as inactive in assay [1], in assay [2], in assay [3], in assay [4], in [5] and in [20]. Further, the compound was called inactive in assay [8], in [18], in assay [9], in [11], in assay [12] and in [13]. Moreover, the call in assay [15], in assay [19], in [16] and in assay [17] was inactive. For the same compound, the Potency result in assay [10] is “inactive”.
In the case of `COc1ccc(NS(=O)(=O)c2ccc(N)cc2)nn1`, the outcome in [1], in [2], in assay [3], in assay [4], in [5] and in [7] was inactive. The compound was classed as inactive in assay [20], in [8], in assay [18], in assay [9], in assay [11] and in [12]. For the same compound, the call in assay [13], in assay [15], in assay [19], in assay [16] and in assay [17] was inactive. For the same compound, the Potency result in [10] is “inactive”.

For the origin of these results see PubChem BioAssay (NCATS).
